# Compounds with a hit are over-represented: about 4.6% of the library has one in this group of screens.
# USP8 inh – human USP8 deubiquitinase inhibition; AID 1645853; 47,000 tested, 4.2% active; purified USP8, Ub-rhodamine cleavage fluorescence, 30 min; inhibition, % at 20 µM
# USP7 inh – inhibitors of human USP7 deubiquitinase. purified USP7, Ub-rhodamine cleavage fluorescence. inhibition, % at 20 µM. 47,000 tested, 0.3% active
# USP10 block – human USP10 deubiquitinase inhibition. Q14694. inhibition, % at 20 µM. purified USP10, Ub-rhodamine fluorescence, 60 min. 47,000 tested, 1.1% active
# UCHL1 inh – inhibitors of human UCHL1 deubiquitinase | P09936 | purified UCHL1, Ub-rhodamine cleavage fluorescence | inhibition, % at 20 µM | 47,000 tested, 0.2% active | AID 1645859
# Starred values were filed as active, the others as inactive. Cut-off read from the data, not from the text of the source: active = inhibition above about 30%; inactive = the rest.
SMILES,USP8 inh,USP7 inh,USP10 block,UCHL1 inh
CC(C)CCCCCCCCC1CC(=O)NC(CCC(=O)O)C(=O)NC(CC(C)C)C(=O)NC(CC(C)C)C(=O)NC(C(C)C)C(=O)NC(CC(=O)O)C(=O)NC(CC(C)C)C(=O)NC(CC(C)C)C(=O)O1 (stereo not given),6.9,13.0,12.5,4.7
Cc1c(NC(=O)Cc2cccs2)cccc1-n1cnnn1,50.7*,1.7,-2.6,0.4
CC1=CC2=NC(=O)/C(=C\c3cn(CCOc4ccccc4)c4ccccc34)C(=N)N2O1,-20.0,-32.5,-1.3,-47.3
Cn1ncc(Cl)c1C(=O)Nc1ccc2nc(NC(=O)C3CCCCC3)sc2c1,58.2*,13.4,19.4,2.6
COc1ccc(Cc2nnc(Nc3ccc(F)cc3)[nH]c2=O)cc1,52.4*,8.2,25.3,0.5
CCc1cccc(N2C(=O)c3ccccc3C2C(=O)NCc2ccccc2OC)c1 (stereo not given),32.0*,1.0,18.8,-2.6
COc1ccc(-c2cc3nc([C@@H](C)NC(=O)c4ccc5c(c4)OCO5)nn3cn2)cc1,32.0*,-33.7,1.3,0.5
Cc1ccc(NC(=O)Nc2nnc(CC(=O)N3CCCC3)s2)cc1,-164.6,-58.8,0.6,0.3
Cc1nn(-c2ccccc2)c2[nH]c(=O)c(CNc3ccccc3)cc12,3.6,8.2,3.5,0.0
Cc1ccc(-c2noc(-c3cn(Cc4ccc(N)cc4)cn3)n2)cc1,-2.3,1.2,10.1,-1.4
CCN(CC)c1ccc(NC(=O)c2cc(=O)[nH]c3ccccc23)cc1,16.5,2.7,-2.2,-0.6
CC(C)(C)c1nn(-c2ccc(Cl)cc2)c2[nH]c(=O)c(CNCc3ccco3)cc12,65.6*,-63.1,7.5,5.2
Cc1cc(C(=O)Nc2ccc(-n3nnc(C(=O)N4CCCC4)n3)cc2)c(C)o1,-38.3,-1.5,-11.8,0.6
COc1ccc(S(=O)(=O)Nc2ccc3nn(C)cc3c2)cc1,77.0*,-5.8,-3.6,-4.6
Cc1cc(C)nc(-n2ncc(C#N)c2NC(=O)c2ccc(Br)cc2)n1,44.5*,-11.8,-2.0,-14.7
CC1CCCCN1c1nc(F)c2c(c1F)S(=O)(=O)CCN2Cc1ccccc1 (stereo not given),88.8*,-2.5,-3.6,5.2
Cc1cccc(Nc2nnc(Cc3ccccc3)c(=O)[nH]2)c1,58.7*,16.4,16.0,1.7
O=C(Nc1ccc(-c2noc(CCc3ccccc3)n2)cc1)c1ccccc1F,7.5,9.2,10.9,5.4
COc1ccc(C)cc1S(=O)(=O)NNc1nc(C)cc(C)n1,76.4*,4.8,1.9,0.0
COc1cc(OC)c(NC(=O)Cn2c(=O)n(Cc3ccccc3Cl)c(=O)c3cc(OC)c(OC)cc32)cc1Cl,26.5,2.7,35.5*,-0.4
Cc1ccc(Cn2nnc3c(=O)[nH]c(C4CCN(S(=O)(=O)c5ccc(S(=O)(=O)NC6CCCC6)cc5)CC4)nc32)cc1,-227.9,10.0,33.7*,4.7
CCN1CCN(C(=O)c2cnn(-c3ccc(-c4nc(C(C)C)no4)cn3)c2C)CC1,-13.0,-2.6,-2.0,-1.0
O=C(Cn1nc2c3c4c(sc3ncn2c1=O)CCCCC4)Nc1ccc(Cl)cc1F,91.9*,21.7,14.9,6.2
CC(=O)Nc1ccc(-n2cnc(C(=O)NCc3ccc(F)cc3)c2)nc1,16.1,4.6,5.0,-0.1
Cc1ccc(S(=O)(=O)[C@H]2CS(=O)(=O)C[C@@H]2N2CCCCC2)cc1,-3.2,1.8,1.6,0.3
SMILES,USP8 inh,USP7 inh,USP10 block,UCHL1 inh
O=C(COc1ccc(N2CC(C(=O)NCc3ccc4c(c3)OCO4)CC2=O)cc1)Nc1ccc(F)cc1 (stereo not given),52.6*,22.7,49.4*,3.4
O=c1c(-c2ccc(O)cc2)coc2cc(O)cc(O)c12,5.6,1.9,1.8,-1.8
Cc1nccc(C2CCCN(C(=O)Cc3ccc(C)s3)C2)n1 (stereo not given),0.1,-0.1,-1.1,-2.2
O=C(NCCc1ccccc1)c1noc2ncnc(N3CCOCC3)c12,6.7,-0.3,2.4,5.3
Cn1ncc2c(NCc3ccccc3)nc(N3CCOCC3)nc21,-6.0,-14.1,2.7,-1.9
CCc1nnsc1C(=O)NC(c1ccc(F)cc1)c1nccn1C (stereo not given),-10.3,-0.9,1.6,-2.4
COc1ccc(Cc2nnc(Nc3ccccc3)[nH]c2=O)cc1,50.5*,4.0,3.2,-1.0
O=C(Nc1ccc(NS(=O)(=O)c2ccc3c4c(cccc24)CC3)cc1)c1ccccc1,43.2*,2.5,-3.8,0.3
Cc1ccc(NC(=O)Cn2nc3c4c5c(sc4ncn3c2=O)CCCC5)cc1C,3.7,-3.4,-4.6,-1.8
O=C(CS(=O)(=O)c1cn(CC(=O)N2CCOCC2)c2ccccc12)Nc1ccccc1,8.9,4.8,-0.1,-0.6
COCCOc1ccc(C(=O)N[C@H](C)c2nc3cc(-c4ccccc4F)ncn3n2)cc1,2.9,0.5,4.7,-1.0
O=C(Cn1c(=O)[nH]c2c(-c3ccc(F)cc3)c[nH]c2c1=O)NCc1ccc(F)cc1,31.9*,12.5,12.1,0.9
Cc1ccc2c(c1)OCC(=O)N2Cc1nc(-c2cccc(F)c2)no1,17.9,4.7,5.0,2.1
O=C(c1ccncc1)N1CC2(CCN(Cc3ccccc3F)CC2)C1,-38.1,-0.1,0.3,-2.8
N=C1/C(=C/c2cn(Cc3ccccc3)c3ccccc23)C(=O)N=C2SC(C(F)(F)F)=NN12,10.3,9.6,43.4*,-0.2
Cc1ccc(NC(=O)C2CCN(c3nc4nc[nH]c(=O)c4s3)CC2)cc1F,39.4*,6.3,-8.5,0.0
COc1ccc(-c2cc3nc([C@H](C)NC(=O)Cc4cc(F)ccc4F)nn3cn2)cc1,13.9,46.2*,37.1*,21.7
COC(=O)CCCNC(=O)C1c2ccccc2C(=O)N(Cc2ccccc2)C12CCCC2 (stereo not given),45.2*,-6.3,-4.5,-1.7
Cc1ccccc1NC(=O)Cn1cc(S(=O)(=O)Cc2ccccc2)c2ccccc21,35.3*,20.3,7.0,6.1
COc1cccc(CC(=O)N[C@@H](C)c2nc3cc(-c4ccc(F)cc4)ncn3n2)c1,1.5,-3.4,0.0,-0.4
O=C(Cn1c(=O)[nH]c2c(-c3ccccc3)c[nH]c2c1=O)NCc1ccc(Cl)cc1,32.1*,8.6,1.5,-0.1
Cc1nnc(SCC(=O)Nc2ccccc2Cl)n1Cc1ccccc1,-4.0,-5.3,0.1,0.3
CC(C)CN1C[C@H]2CCN(C(=O)c3cnccn3)CC[C@H]2S1(=O)=O,24.2,0.9,0.8,2.2
O=C(Cn1c(=O)n(CC(=O)NC2CCCC2)c(=O)c2ccccc21)Nc1ccc(F)cc1,37.3*,1.9,16.3,-1.8
COc1cc2c(=O)n(CCC(=O)NC3CCCC3)c(=O)n(CC(=O)Nc3cccc(Cl)c3)c2cc1OC,-28.8,-6.9,30.5*,7.2
O=C(NCc1ccc(F)cc1)C1CCN(C(=O)c2cc(-c3cccnc3)n[nH]2)CC1,-0.9,1.6,-0.2,-2.9
COc1ccc(Nc2cc(C(=O)NCCCN3CCN(c4ccc(F)cc4)CC3)c3ccccc3n2)cc1,-4.7,6.4,5.6,5.6
O=c1c2[nH]c3ccccc3c2ncn1CCC1=CCCCC1,-17.6,6.1,15.8,2.3
O=C(Cn1cnc(-c2noc(-c3ccc(F)cc3)n2)c1)Nc1ccccc1F,66.7*,14.5,25.9,7.5

# Screens deposited in PubChem by Buhrlage Lab, Dana-Farber Cancer Institute and Novartis Institutes for BioMedical Research (Cambridge, Mass).
